Data from the supplement of paper PMC8975748.
Where a name gives a salt, the structure may show the parent alone. ± gives the standard deviation of the averaged measurements.

Each molecule was assayed on Saccharomyces cerevisiae BY4741 SeMeCo community (assay: mean cell size (pixel area) (pixels); higher = larger cells). Settings: 10 µM; 24 h; SM minimal medium.
Procedure, shortened: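 Plates of 384 wells were acoustically predosed with drug at a final 10 µM in SM medium, and 70 µl of a Saccharomyces cerevisiae BY4741 preculture diluted from OD600 = 1.0 to OD600 = 0.3 was added for 24 h. The yeast formed a four-plasmid fluorescent community in which each plasmid complements one auxotrophy and carries a fluorescent marker. Fixed cells were imaged by automated confocal microscopy and analysed in Harmony for mean cell pixel area per well. Values are means of 3 replicates. Same SeMeCo high-content imaging drug screen: Selleck FDA-approved drugs at 10 µM, 24 h in SM medium, 384-well plates, 3 replicates.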
`C#C[C@]1(O)C=C[C@H]2[C@@H]3CCC4=CC(=O)CC[C@@H]4[C@H]3CC[C@@]21CC` [Gestodene] showed a mean cell size of 12.5 ± 0.17.
`COC(=O)C1=CCCN(C)C1` [Arecoline HBr] was tested, and the mean cell size was 12.4 ± 0.29.
With `COc1cc2c(cc1OC)C1CC(=O)C(CC(C)C)CN1CC2` (centres undefined) [Tetrabenazine (Xenazine)] the mean cell size was 12.62 ± 0.049.
Molecule `CCCN1C[C@H](CSC)C[C@@H]2c3cccc4[nH]cc(c34)C[C@H]21` [Pergolide Mesylate] has a mean cell size of 12.4 ± 0.25.
Molecule `CC[N+](C)(CC)CCOC(=O)C(O)(c1ccccc1)c1ccccc1` [Methylbenactyzine Bromide] has a mean cell size of 12.6 ± 0.34.
In the case of `CN(C)C(=O)Oc1cccc([N+](C)(C)C)c1` [Neostigmine Bromide], the mean cell size is reported as 11.8 ± 0.15.
`C[CH2][Hg][S]c1ccccc1C(=O)[O-].[Na+]` [Thimerosal] gave a mean cell size of 12.3 ± 0.52.
Molecule `COc1ccc2c(c1)[C@]13CCCC[C@@H]1[C@H](C2)N(C)CC3` [Dextromethorphan hydrobromide hydrate] has a mean cell size of 12.5 ± 0.24.
For `C[N+]12CCC(CC1)C(OC(=O)C(O)(c1ccccc1)c1ccccc1)C2` (centres undefined) [Clidinium Bromide], the mean cell size was 12.4 ± 0.13.
`CC[C@@H](C(N)=O)N1CCCC1=O` [Levetiracetam] showed a mean cell size of 12.5 ± 0.14.
For `CC[C@H]1CN2CC[C@]3(C(=O)Nc4ccccc43)[C@@H]2C[C@@H]1/C(=C\OC)C(=O)OC` [Rhynchophylline], the mean cell size was 12.38 ± 0.1.
`CCN(CC)CCOC(=O)C(O)(c1ccccc1)c1ccccc1` [Benactyzine hydrochloride] showed a mean cell size of 12.4 ± 0.051.
`C[C@@H]1CC[C@H]2[C@@H](C)C(=O)O[C@@H]3O[C@@]4(C)CC[C@@H]1[C@]32OO4` [Artemisinin] was tested, and the mean cell size was 12.3 ± 0.3.
Molecule `N[C@@H]1C[C@H]1c1ccccc1` [Tranylcypromine (2-PCPA) HCl] has a mean cell size of 12.3 ± 0.32.
For `C=C[C@H]1CN2CC[C@H]1C[C@H]2[C@H](O)c1ccnc2ccccc12` [Cinchonidine], the mean cell size was 12.47 ± 0.048.
`Oc1cc(Cl)ccc1Oc1ccc(Cl)cc1Cl` [Triclosan] was tested, and the mean cell size was 12.5 ± 0.31.
With `C=C(C)[C@H]1Cc2c(ccc3c2O[C@@H]2COc4cc(OC)c(OC)cc4[C@@H]2C3=O)O1` [Rotenone (Barbasco)] the mean cell size was 12.67 ± 0.1.
`O=c1cccc2n1C[C@@H]1CNC[C@H]2C1` [Cytisine] was tested, and the mean cell size was 12.6 ± 0.21.
For `CC(=O)c1c(O)cc(C)oc1=O` [Sodium dehydroacetate], the mean cell size was 12.3 ± 0.038.
`Cc1cc(O)ccc1Cl` [Chlorocresol] was tested, and the mean cell size was 12.6 ± 0.13.
In the case of `C[N+](C)(C)CCCCCCCCCC[N+](C)(C)C` [Decamethonium Bromide], the mean cell size is reported as 12.47 ± 0.097.
`CCOC(=O)Nc1ccc(NCc2ccc(F)cc2)cc1N` [Retigabine] gave a mean cell size of 12.58 ± 0.12.
Molecule `CCN(C)C(=O)Oc1cccc([C@H](C)N(C)C)c1` [Rivastigmine Tartrate] has a mean cell size of 12.38 ± 0.056.
Work on `N#Cc1nn(-c2c(Cl)cc(C(F)(F)F)cc2Cl)c(N)c1[S+]([O-])C(F)(F)F` (centres undefined) [Fipronil] yielded a mean cell size of 12.3 ± 0.2.
`CCC1=C[C@H]2CN3CCc4c([nH]c5ccccc45)[C@](C(=O)OC)(C2)[C@H]13` [Catharanthine] showed a mean cell size of 12.5 ± 0.19.
`C[C@H]1O[C@H](O[C@H]2[C@H](O)[C@@H](O)[C@@H](O)[C@H](O)[C@@H]2O)[C@@H](N)C[C@@H]1NC(=N)C(=O)O` [Kasugamycin hydrochloride] gave a mean cell size of 12.1 ± 0.21.
`CCN(C)C(=O)Oc1cccc([C@H](C)N(C)C)c1` [Rivastigmine] gave a mean cell size of 12.7 ± 0.17.
`CN1[C@@H]2CC[C@H]1C[C@@H](OC(=O)C(CO)c1ccccc1)C2` (some centres undefined) [Atropine sulfate monohydrate] showed a mean cell size of 12.26 ± 0.093.
With `CC(=O)O[C@H]1C[C@@H]2CC[C@@H]3[C@H](CC[C@@]4(C)[C@H]3C[C@H]([N+]3(C)CCCCC3)[C@@H]4OC(C)=O)[C@@]2(C)C[C@@H]1[N+]1(C)CCCCC1` [Pancuronium dibromide] the mean cell size was 12.5 ± 0.19.
For `C[C@@H]1[C@H](O)[C@@H](C)/C=C/C=C/CC/C=C/C=C/C=C/C=C/[C@H](O[C@H]2O[C@@H](C)[C@H](O)[C@@H](N)[C@H]2O)C[C@@H]2O[C@](O)(C[C@@H](O)[C@H](O)CC[C@@H](O)C[C@@H](O)C[C@@H](O)CC(=O)O[C@H]1C)C[C@H](O)[C@H]2C(=O)O` [Nystatin (Fungicidin)], the mean cell size was 9.704 ± 0.046.
`O=[N+]([O-])C(Br)(CO)CO` [Bronopol] was tested, and the mean cell size was 12.2 ± 0.43.
For `NCCc1c[nH]c2ccc(O)cc12` [Serotonin HCl], the mean cell size was 12.2 ± 0.41.
In the case of `NCC(O)c1ccc(O)cc1` (racemic) [(+,-)-Octopamine HCl], the mean cell size is reported as 12.3 ± 0.14.
With `C=CCN1C[C@H](C(=O)N(CCCN(C)C)C(=O)NCC)C[C@@H]2c3cccc4[nH]cc(c34)C[C@H]21` [Cabergoline] the mean cell size was 12.2 ± 0.17.
